Laboratory results: PubChem BioAssay (NCI)
This is part of a sample that, as a whole, favours compounds with a hit. Of some 83,000 tested, about 20% had one in any assay.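 Negative percent growth values reflect cell death: -40 means 40% of the cells present at the start died, and -100 means all died.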 Unmarked numbers belong to inactive results. The source made the active and inactive calls. How the source made its calls: active means growth percent below 10; inactive means the rest.

Columns and labels:
Experiment in all cases: NCI-60 one-dose screen, 48 h (100 = growth as untreated, 0 = no growth, -100 = all killed)
Conditions in all cases: 10 µM
NCI-H23 lung = system: NCI-H23 lung
NCI-H226 lung = system: NCI-H226 lung
NCI-H322M lung = system: NCI-H322M lung
HOP-62 NSCLC = system: HOP-62 NSCLC
NCI-H460 lung = system: NCI-H460 lung
HOP-92 NSCLC = system: HOP-92 NSCLC
NCI-H522 lung = system: NCI-H522 lung
A549/ATCC NSCLC = system: A549/ATCC NSCLC
786-0 renal = system: 786-0 renal
COLO 205 colon = system: COLO 205 colon
DU-145 prostate = system: DU-145 prostate
K-562 leukemia = system: K-562 leukemia
MDA-MB-231 breast = system: MDA-MB-231 breast
RXF 393 renal = system: RXF 393 renal
SF-268 CNS = system: SF-268 CNS
SF-295 CNS = system: SF-295 CNS
SF-539 CNS = system: SF-539 CNS
UACC-257 melanoma = system: UACC-257 melanoma
M14 melanoma = system: M14 melanoma

SMILES	growth (NCI-H23 lung)	growth (NCI-H226 lung)	growth (NCI-H322M lung)	growth (HOP-62 NSCLC)	growth (NCI-H460 lung)	growth (HOP-92 NSCLC)	growth (NCI-H522 lung)	growth (A549/ATCC NSCLC)	growth (786-0 renal)	growth (COLO 205 colon)	growth (DU-145 prostate)	growth (K-562 leukemia)	growth (MDA-MB-231 breast)	growth (RXF 393 renal)	growth (SF-268 CNS)	growth (SF-295 CNS)	growth (SF-539 CNS)	growth (UACC-257 melanoma)	growth (M14 melanoma)
O=C(NNC(=O)c1ccncc1)Nc1ccc([N+](=O)[O-])cc1	94.7%	115%	105%	97%	105%	103%	88.5%	106%	107%	112%	105%	75.8%	109%	124%	106%	99.1%	94%	116%	116%
O=C(N/N=C/c1ccccc1O)c1ccccc1	41.3%	27.2%	34.3%	38.9%	9.53% (active)	7.78% (active)	-4.7% (active)	38.7%	17.9%	19.3%	32.4%	15.8%	32.5%	41.2%	30%	26%	27.9%	-8.71% (active)	26.5%
CCN(CC)CCCOC(=O)Nc1ccccc1Cl	108%	108%	129%	112%	115%	94.9%	102%	107%	98.9%	118%	105%	99.6%	110%	109%	111%	113%	94.7%	111%	107%
COc1c(C)c(C)c(OC)c2c1[nH]c(=O)c1c3cccnc3cn21	103%	99%	153%	92.6%	104%	102%	98.4%	114%	114%	118%	111%	102%	86.1%	116%	112%	119%	103%	126%	103%
COc1ccccc1CNCCCN1C(=O)c2ccc3c4c(ccc(c24)C1=O)C(=O)N(CCCNCCNCCCN)C3=O	6.85% (active)	39.9%	27.9%	40.4%	6.29% (active)	66.3%	-0.0156% (active)	6.04% (active)	45.4%	-59.4% (active)	16.3%	10.2%	20.3%	25.2%	1.02% (active)	51.3%	14.1%	-6.36% (active)	46.7%
S=C(Cc1ccc(-c2ccccc2)cc1)N1CCOCC1	104%	91.7%	96%	93.6%	103%	83.1%	89.8%	90.9%	93.6%	103%	104%	95.3%	84.7%	103%	101%	93.6%	99%	107%	101%
N#CC1C=Cc2c(ccc3ccccc23)N1C(=O)c1ccccc1 (centres undefined)	29.8%	12.9%	22.6%	50%	1.38% (active)	50.6%	9.32% (active)	26.9%	34%	-39.8% (active)	-2.67% (active)	17.2%	24.4%	5.17% (active)	27.2%	-19.4% (active)	-7% (active)	70.3%	7.78% (active)
COc1cc(-c2nc(-c3nnc(-c4cccnc4)o3)c3ccccn23)cc(OC)c1OC	101%	86%	101%	102%	109%	100%	94.7%	93.9%	89.1%	119%	114%	95.4%	97.7%	115%	95.7%	79.5%	107%	104%	110%
Oc1[nH]c2ccccc2c1/C=c1/cc2c(c(-c3ccc(C(F)(F)F)cc3)n1)=Nc1ccccc1-2	71.1%	54.1%	93.8%	85%	22%	20.7%	33.5%	56.8%	66%	33.9%	62.5%	22.8%	45.6%	56.1%	79.1%	37%	83.5%	82.4%	33.5%
COc1ccc(-c2ccccc2)cc1C(=O)c1ccc(-c2ccccc2)cc1	73.6%	88.2%	75.5%	70.4%	88.9%	88.4%	42.7%	63.7%	77.4%	82.5%	94%	20.8%	96.8%	85.7%	88.5%	53.4%	88.4%	106%	52%
C=CCNCCCN1C(=O)c2ccc3c4c(ccc(c24)C1=O)C(=O)N(CCCNCC=C)C3=O	-55.6% (active)	-30.8% (active)	-48.3% (active)	-53% (active)	-56.7% (active)	-21.6% (active)	-77.3% (active)	-73.6% (active)	-31% (active)	-86.8% (active)	-94.8% (active)	0.431% (active)	1.35% (active)	-94.1% (active)	-22.1% (active)	-76.9% (active)	-88.7% (active)	-84% (active)	-84.8% (active)
O=C(OCC1OC(n2cc(C(F)(F)F)c(=O)[nH]c2=O)CC1OC(=O)c1ccc([N+](=O)[O-])cc1)c1ccc([N+](=O)[O-])cc1 (centres undefined)	90.9%	72.5%	91.2%	75.9%	31.2%	69.9%	76.6%	69.6%	18.9%	87.8%	30.3%	62%	95.3%	80.3%	55.6%	63.5%	18.3%	38.4%	-17.6% (active)
CCCCOCC(=O)NC(NP(=O)(N(C)C)N(C)C)C(Cl)(Cl)Cl (centres undefined)	101%	109%	127%	81.2%	110%	97.7%	107%	102%	92.5%	109%	139%	84.2%	121%	130%	122%	70%	114%	108%	94.3%
O=C(Nc1cccc([N+](=O)[O-])c1)NN1CCCCCC1	105%	95.7%	111%	111%	91.2%	80.8%	90%	87%	96.3%	104%	94.7%	84.1%	77.7%	113%	98.1%	94%	86.9%	105%	110%
CCOC(=O)C(=O)Cc1cccnn1	101%	95.2%	109%	103%	116%	86.1%	97.2%	97.5%	96.4%	102%	113%	110%	96.4%	102%	113%	139%	92.4%	96.2%	103%
COc1cc(N=C2C(=O)N(Cc3ccccc3)c3ccccc32)cc(OC)c1OC	89.9%	88.3%	108%	101%	103%	35.6%	75%	103%	103%	114%	104%	97.4%	105%	-23% (active)	97.4%	94.3%	93%	96.6%	98.2%
